Not all results are given here.
aSyn 5UTR act = Activators via SNCA 5'UTR binding, MLPCN | activity score, % (tested at 7.5 µM), hits read low | AID 1814, 2009 | alpha-synuclein 5'UTR reporter, activators screen | 300,000 tested, 7.1% active; in the data active = activity score below about -60%
* hit, by the source's call.

SMILES | aSyn 5UTR act
Nc1c(C(=O)N/N=C/c2cccnc2)cnn1-c1ccccc1 | -67*
C=CCNc1nnc(Sc2ncccc2[N+](=O)[O-])s1 | -115*
CCCCCCCCCn1c2c(c(=N)c3c1CCC3)CCC2 | 86
CC(NC(=O)CCl)c1ccccc1Br (stereo not drawn) | -99*
Cc1ccc(NC(=O)c2ccc3c(=O)n4c(nc3c2)CCCCC4)nc1 | -72*
COc1cc(C(=O)Nc2ccc(C)cc2)c2ccccc2n1 | 82
Cc1cccc(NC(=O)/C=C/c2cccs2)n1 | -108*
CCc1cc2c(=O)c(-c3cscn3)coc2cc1O | -139*
Oc1ccc(-c2nc3ccccc3s2)cc1 | -68*
CCc1nc(-c2ccc(-c3ccc(OC)cc3)nc2OC)no1 | -132*
O=C(N/N=C/c1cc(Br)ccc1O)c1ccccc1Cl | 67
N#Cc1cccc(-c2nnc(SCc3ccccc3C#N)o2)c1 | -65*
COc1ccc(-c2cc3ccccc3[nH]2)cc1 | -159*
COc1cccc(OCCNc2cc(N3CCOCC3)ccc2[N+](=O)[O-])c1 | -78*
CCN(CC(=O)Nc1ccccc1C(F)(F)F)C(=O)c1oc2ccc(OC)cc2c1C | -65*
Nc1nc(SCc2ccccc2)[nH]c(=O)c1-c1ccccc1 | -99*
CCC(C)[C@H](NC(=O)N1CC(=O)Nc2ccccc21)C(=O)Nc1ccccc1C (stereo partly drawn) | -95*
O=C(NC(=S)Nc1ccc(N2CCOCC2)c(Cl)c1)c1cccs1 | -110*
Cc1[nH]c2ccccc2c1C(=O)/C=C\c1ccccc1Cl | -314*
CCSc1ncc(/C=N/Nc2ccc([N+](=O)[O-])cc2)n1C | -194*
O=C(C1CC(c2ccccc2O)=NO1)N1CCCCC1 (stereo not drawn) | -112*
Cc1ccc(C(=O)O/N=C(\N)c2cccc([N+](=O)[O-])c2)cc1 | -218*
COC(=O)c1cccc(NC(=O)NC23CC4CC(CC(C4)C2)C3)c1 | -98*
C/C(=N\NC(=O)c1ccccc1O)c1ccc(Br)s1 | -162*
CCSc1nc2ccccc2n1C(=O)/C=C/c1ccc(OC)c(OC)c1 | -168*
SMILES | aSyn 5UTR act
CCOC(=O)c1c(C)[nH]c(C(=O)N/N=C\c2ccccc2Cl)c1C | -64*
CCc1nnc(NC(=O)c2sc3nc4c(cc3c2N)CCCCCC4)s1 | -75*
COc1cccc(-n2cnc3sc(-c4ccccc4)cc3c2=O)c1 | -184*
C/C(=N\Nc1nc2ccccc2[nH]1)c1cc2ccccc2o1 | -138*
Cc1ccc(N/C=C2/Sc3ccccc3NC2=O)cc1 | -175*
Oc1ccc(Br)cc1-c1ccn[nH]1 | -69*
Cc1cc(C(=O)Nc2cccc3cccnc23)ccc1[N+](=O)[O-] | -106*
Nc1ccc2c(c1)Cc1cc([N+](=O)[O-])ccc1-2 | -79*
COC(=O)c1cc(Br)ccc1-c1ccc(/C=N/n2nnnc2N)o1 | 55
CCN(CC)S(=O)(=O)c1cccc(-c2nnc(SCc3nc4ccccc4s3)o2)c1 | -113*
Cc1cccc(Oc2nc(-c3ccccn3)nc3ccccc23)c1 | -111*
CN(C)/C=N/c1nc(-c2ccc3c(c2)OCO3)cs1 | -171*
CSc1nnc2c(n1)OC(C)N(C(=O)c1ccccc1)c1ccccc1-2 (stereo not drawn) | -65*
OCCCNc1cc(-c2ccnc(Nc3cccc(Cl)c3)n2)ccn1 | 110
CCOC(=O)Cn1c(S(=O)(=O)Cc2ccccc2Cl)nc(-c2ccccc2)c1-c1ccccc1 | 54
COc1ccccc1C(=O)Nc1ccc(N2CCN(S(C)(=O)=O)CC2)cc1 | -76*
CCC(=O)Nc1ccc(NC(=O)c2ccccn2)cn1 | -88*
CCOC(=O)C1CCCN(C(=O)CCC(=O)Nc2ccc3nc(N4CCOCC4)cc(C)c3c2)C1 (stereo not drawn) | -63*
C/C=C(\C)c1nnc(NC(=O)c2ccco2)s1 | -78*
Cc1ccc2oc(Nc3nc(C)cc(C)n3)nc2c1 | -163*
Cc1cccn2c1nc(=S)n2C(=O)c1ccco1 | -265*
O=C(Nc1nccs1)c1sc2cc(Cl)ccc2c1Cl | -115*
C/C(=N\Nc1ncc(Cl)cc1Cl)c1ccc2c(c1)OCO2 | -79*
COc1cccc(NC(=O)c2nn(C)cc2Br)c1 | -105*
O=C(Nc1ccc(F)cc1)c1ccc2nc[nH]c2c1 | -82*
SMILES | aSyn 5UTR act
Cc1ccc2nc(NC(=O)CSc3nc4ccccc4o3)sc2c1 | -143*
Nc1sc(-c2ccccc2)n[n+]1Cc1cccc2cccnc12 | 53
O=S1(=O)C=C(Sc2nnc(-c3ccccc3)o2)c2ccccc21 | -118*
COc1ccc2c(c1)CCC/C2=N\Nc1nc(C(=O)NN)cs1 | -92*
Cc1cccc(N=c2c([N+](=O)[O-])nn(-c3ccc(Cl)cc3)n2O)c1 | -68*
O=C(NC(=S)Nc1ccc(N2CCOCC2)cc1)c1ccco1 | -108*
COc1ccc(NC(=S)NNC(=O)c2cccs2)cc1 | -81*
CCCc1cc(C(=O)Nc2ccccc2SC)no1 | -155*
O=C1NC(=O)/C(=C/c2ccc(-c3cccc([N+](=O)[O-])c3)o2)S1 | -126*
COc1cc(/C=C(/C#N)c2nc3ccccc3[nH]2)ccc1OCC(=O)Nc1ccccc1C(C)C | 103
O=C1c2cccc3c(O)ccc(c23)C(=O)N1c1ccc(Cl)cc1 | -141*

Screens from PubChem.
